{
  "source": "PubChem BioAssay (NCI)",
  "note": "The panel holds about 83,000 compounds, 20% with a hit somewhere; the sample as a whole holds those more often.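 Single-dose data. Exposure time 48 hours. Values below 10 considered active.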 A number with no mark means an inactive call. Calls of active or inactive are those of the source.",
  "data": [
    {"system": "SF-295 CNS", "assay": "NCI-60 one-dose screen, 48 h (100 = growth as untreated, 0 = no growth, -100 = all killed)", "details": "10 µM unless noted", "values": [
      {"compound": "COc1cc(NCCCN=C(N)N)c2ncccc2c1", "growth": "88.6%"},
      {"compound": "ClCCN(CCCl)c1nc(Cl)c(C2CC(c3ccccc3)=NN2c2cc(Cl)cc(Cl)c2)s1", "note": "(stereo unspecified)", "growth": "107%"},
      {"compound": "CCCCCCCC(=O)OCC(=O)[C@]1(O)Cc2c(O)c3c(c(O)c2[C@@H](OC2CC(N)C(O)C(C)O2)C1)C(=O)c1c(OC)cccc1C3=O", "note": "(stereo partly specified)", "growth": "-68.1% (active)"},
      {"compound": "O=C1OCC2=C1C(c1ccccc1)c1cc3c(cc1N2)OCO3", "note": "(stereo unspecified)", "growth": "6.68% (active)"},
      {"compound": "c1ccc(Nc2nc(-c3ccccc3)c[se]2)cc1", "growth": "93%"},
      {"compound": "CCN(CC)CCOC(=O)C(OC(C)C)(c1ccccc1)c1ccccc1", "growth": "109%"},
      {"compound": "ClCCN(CCCl)c1ccc(/C=N/Nc2ncnc3nc[nH]c23)cc1", "growth": "57.8%"},
      {"compound": "CC(C)(N)Cc1ccccc1", "growth": "98.1%"},
      {"compound": "CC1(C)N=C(N)N=C(N)N1c1cccc(CCCCc2ccc(Cl)c(S(=O)(=O)F)c2)c1", "growth": "39%"},
      {"compound": "COc1cc(C=C2c3ccccc3C(=O)c3ccccc32)ccc1OCCCCOc1cc2c(cc1OC)C(=O)N1CCCC1C=N2", "note": "(stereo unspecified)", "growth": "-42.2% (active)"},
      {"compound": "COc1ccc(O)c(CNC(=O)CN2CCCC2=O)c1", "growth": "103%"},
      {"compound": "C[C@]12CC[C@H]3[C@@H](CC[C@]4(O)C[C@@H](O[C@@H]5O[C@H](CO)[C@@H](O[C@@H]6OC[C@@H](O)[C@H](O)[C@H]6O)[C@H](O)[C@H]5O)CC[C@]34C=O)[C@@]1(O)CC[C@@H]2C1=CC(=O)OC1", "growth": "8.52% (active)"},
      {"compound": "Clc1ccc2nnnn2n1", "growth": "67.7%"},
      {"compound": "CC1(C)N=C(N)N=C(N)N1c1ccc(CCCCc2ccc(Cl)c(S(=O)(=O)F)c2)c(Cl)c1", "growth": "18.7%"},
      {"compound": "CC(=O)[O][Hg][c]1c(N)c(C)cc(C)c1F", "growth": "73%"},
      {"compound": "O=C(NCCN1CC1)C(=O)NCCN1CC1", "growth": "51%"},
      {"compound": "N#C[Se]Cc1cc(-c2ccccc2)n(-c2ccc(S(N)(=O)=O)cc2)n1", "growth": "-55.8% (active)"},
      {"compound": "O=C(O)C(O)C(O)C1[O][Sb]([c]2ccc([N+](=O)[O-])cc2)[O]C1CO", "note": "(stereo unspecified)", "growth": "101%"},
      {"compound": "O=Cc1cn(Cc2ccc(Cl)cc2)c2ccccc12", "growth": "46%"},
      {"compound": "Cc1ccc(C(=O)NCCCOc2ccc(N)cc2Cl)cc1S(=O)(=O)F", "growth": "86.3%"},
      {"compound": "Clc1ccc(COC(Cn2ccnc2)c2ccc(Cl)cc2Cl)cc1", "note": "(stereo unspecified)", "growth": "17.9%"},
      {"compound": "CC(=O)/C=C/c1ccc2c(c1)OCO2", "growth": "94.1%"}
    ]},
    {"system": "SF-539 CNS", "assay": "NCI-60 one-dose screen, 48 h (100 = growth as untreated, 0 = no growth, -100 = all killed)", "details": "10 µM unless noted", "values": [
      {"compound": "ClCCN(CCCl)c1nc(Cl)c(C2CC(c3ccccc3)=NN2c2cc(Cl)cc(Cl)c2)s1", "note": "(stereo unspecified)", "growth": "101%"},
      {"compound": "CCCCCCCC(=O)OCC(=O)[C@]1(O)Cc2c(O)c3c(c(O)c2[C@@H](OC2CC(N)C(O)C(C)O2)C1)C(=O)c1c(OC)cccc1C3=O", "note": "(stereo partly specified)", "growth": "-79.9% (active)"},
      {"compound": "COC[C@@H]1C[C@@]2(C)[C@@H](CC[C@@H]3[C@@H]2CC[C@@]2(C)[C@H]3CC[C@]2(C)O)CC1=O", "growth": "90.7%"},
      {"compound": "C[C@]12CC[C@@H]3c4ccc(Oc5nc(N6CC6)nc(N6CC6)n5)cc4CC[C@H]3[C@@H]1CCC2=O", "growth": "21.6%"},
      {"compound": "O=C1OCC2=C1C(c1ccccc1)c1cc3c(cc1N2)OCO3", "note": "(stereo unspecified)", "growth": "4.21% (active)"},
      {"compound": "CCC1(C)CC(CCNCc2ccccc2O)(c2ccc(C)cc2)CCO1", "note": "(stereo unspecified)", "growth": "99.1%"},
      {"compound": "ClCCN(CCCl)Cc1ccc(Nc2ccnc3cc(Cl)ccc23)cc1", "growth": "-20.2% (active)"},
      {"compound": "c1ccc(Nc2nc(-c3ccccc3)c[se]2)cc1", "growth": "93.7%"},
      {"compound": "CCN(CC)CCOC(=O)C(OC(C)C)(c1ccccc1)c1ccccc1", "growth": "111%"},
      {"compound": "CCCc1cc(O)c2c3c(c(=O)oc2c1)CN(C)CC3", "growth": "31.7%"},
      {"compound": "ClCCN(CCCl)c1ccc(/C=N/Nc2ncnc3nc[nH]c23)cc1", "growth": "72.7%"},
      {"compound": "CCC1(C(C)C)C(=O)NC(=S)NC1=O", "growth": "94.3%"},
      {"compound": "CC(C)(N)Cc1ccccc1", "growth": "107%"},
      {"compound": "CC1(C)N=C(N)N=C(N)N1c1cccc(CCCCc2ccc(Cl)c(S(=O)(=O)F)c2)c1", "growth": "19.9%"},
      {"compound": "COc1cc(C=C2c3ccccc3C(=O)c3ccccc32)ccc1OCCCCOc1cc2c(cc1OC)C(=O)N1CCCC1C=N2", "note": "(stereo unspecified)", "growth": "-70.9% (active)"},
      {"compound": "C[CH2][Sn]([Cl])([Cl])[CH2]C.Oc1ccccc1C=NCCN=Cc1ccccc1O", "growth": "87.9%"},
      {"compound": "CCOC(=O)C(Cc1ccc(N(CCCl)CCCl)cc1)NC(=O)C(CC(C)C)NC(C)=O", "note": "(stereo unspecified)", "growth": "13.2%"},
      {"compound": "Clc1ccc2nnnn2n1", "growth": "47%"},
      {"compound": "CC1(C)N=C(N)N=C(N)N1c1ccc(CCCCc2ccc(Cl)c(S(=O)(=O)F)c2)c(Cl)c1", "growth": "14%"},
      {"compound": "CC(=O)[O][Hg][c]1c(N)c(C)cc(C)c1F", "growth": "28.3%"},
      {"compound": "O=C(NCCN1CC1)C(=O)NCCN1CC1", "growth": "101%"},
      {"compound": "[Au+].[N-]=C=O.c1ccc(CN2[CH-]N(Cc3ccccc3)C(c3ccccc3)=C2c2ccccc2)cc1", "growth": "110%"},
      {"compound": "O=C(O)CNC(=O)C(Cl)(Cl)Cl", "growth": "103%"},
      {"compound": "CCCCCC1(CCBr)C(=O)NC(=O)NC1=O", "growth": "96.6%"},
      {"compound": "O=C(O)C(O)C(O)C1[O][Sb]([c]2ccc([N+](=O)[O-])cc2)[O]C1CO", "note": "(stereo unspecified)", "growth": "102%"},
      {"compound": "O=Cc1cn(Cc2ccc(Cl)cc2)c2ccccc12", "growth": "87.4%"},
      {"compound": "COc1cc(NC(C)CCCNC2CN3CCC2CC3)c2ncccc2c1", "note": "(stereo unspecified)", "growth": "82.3%"},
      {"compound": "Cc1ccc(C(=O)NCCCOc2ccc(N)cc2Cl)cc1S(=O)(=O)F", "growth": "103%"},
      {"compound": "CC(=O)OCC1O[C@@H]([S-])C(OC(C)=O)[C@H](OC(C)=O)[C@@H]1OC(C)=O.[Au+].c1ccc(CN2[CH-]N(Cc3ccccc3)C(c3ccccc3)=C2c2ccccc2)cc1", "growth": "70.7%"},
      {"compound": "O=C(Nc1ccc(Cl)cc1)Nc1nccs1", "growth": "10.8%"},
      {"compound": "Clc1ccc(COC(Cn2ccnc2)c2ccc(Cl)cc2Cl)cc1", "note": "(stereo unspecified)", "growth": "87.7%"},
      {"compound": "CC1CCCC(C[N+](C)(C)C)C1=O", "note": "(stereo unspecified)", "growth": "94.2%"},
      {"compound": "CC(=O)/C=C/c1ccc2c(c1)OCO2", "growth": "102%"},
      {"compound": "O=C(O)c1ccc([S-])cc1.[Au+].c1ccc(CN2[CH-]N(Cc3ccccc3)C(c3ccccc3)=C2c2ccccc2)cc1", "growth": "-1.4% (active)"}
    ]}
  ]
}
